Data taken from PubChem BioAssay AID1159580 (chemical genetic matrix, 2015).
In all, about 5,500 compounds went through this assay and about 2,000 (36%) were called active. About 18% were inconclusive and are not listed. No stated cut-off is given here; in the data, active means normalized growth mostly below about 0.91 (no sharp cut-off); inconclusive means no clear call, values can overlap the other calls; inactive means mostly above about 0.92. The list shows a part of the results.

Assay: chemical genetic growth profiling, strain panel (AID 1159580);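 further: tested at 20 µM; growth read once vehicle control cultures reached saturation at 30 °C; 1 = growth at the plate median or of vehicle wells; lower values mean less growth of the strain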
Conditions: S. cerevisiae deletion strains, growth OD
[1] = locus YDL101C, strain DUN1, active compounds read low
[2] = locus YHR030C, strain SLT2, active compounds read low
[3] = locus YAR019C, strain CDC15, active compounds read low
[4] = locus YBL105C, strain PKC1, active compounds read low
[5] = locus YBR135W, strain CKS1, active compounds read low
[6] = locus YBR136W, strain MEC1, active compounds read low
[7] = locus YBR160W, strain CDC28, active compounds read low
[8] = locus YDL017W, strain CDC7, active compounds read low
[9] = locus YDL028C, strain MPS1, active compounds read low
[10] = locus YDL108W, strain KIN28, active compounds read low
[11] = locus YDL132W, strain cdc53, active compounds read low
[12] = locus YDL214C, strain PRR2, active compounds read low
[13] = locus YDR052C, strain DBF4, active compounds read low
[14] = locus YDR054C, strain cdc34, active compounds read low
[15] = locus YDR226W, strain ADK1, active compounds read low
[16] = locus YDR477W, strain SNF1, active compounds read low
[17] = locus YER123W, strain YCK3, active compounds read low
[18] = locus YER133W, strain GLC7, active compounds read low
[19] = locus YFL009W, strain cdc4, active compounds read low
[20] = locus YFL029C, strain CAK1, active compounds read low
[21] = locus YFR003C, strain YPI1, active compounds read low
[22] = locus YFR019W, strain FAB1, active compounds read low
[23] = locus YFR028C, strain CDC14, active compounds read low
[24] = locus YGR040W, strain KSS1, active compounds read low
[25] = locus YGR052W, strain FMP48, active compounds read low
[26] = locus YGR092W, strain DBF2, active compounds read low
[27] = locus YHR079C, strain IRE1, active compounds read low
[28] = locus YHR082C, strain KSP1, active compounds read low
[29] = locus YHR205W, strain SCH9, active compounds read low
[30] = locus YIL147C, strain SLN1, active compounds read low
[31] = locus YJL095W, strain BCK1, active compounds read low
[32] = locus YJL128C, strain PBS2, active compounds read low
[33] = locus YJL157C, strain FAR1, active compounds read low
[34] = locus YJR016C, strain ILV3, active compounds read low
[35] = locus YJR066W, strain TOR1 (second series), active compounds read low
[36] = locus YJR066W, strain TOR1, active compounds read low
[37] = locus YKL048C, strain ELM1, active compounds read low
[38] = locus YKL067W, strain YNK1, active compounds read low
[39] = locus YKL101W, strain HSL1, active compounds read low
[40] = locus YKL193C, strain SDS22, active compounds read low
[41] = locus YKL203C, strain TOR2, active compounds read low
[42] = locus YLR113W, strain HOG1, active compounds read low
[43] = locus YLR133W, strain CKI1, active compounds read low
[44] = locus YLR403W, strain SFP1, active compounds read low
[45] = locus YML070W, strain DAK1, active compounds read low
[46] = locus YMR001C, strain CDC5, active compounds read low
[47] = locus YMR205C, strain PFK2 (second series), active compounds read low
[48] = locus YMR277W, strain FCP1, active compounds read low
[49] = locus YNL006W, strain LST8, active compounds read low
[50] = locus YNL020C, strain ARK1, active compounds read low
[51] = locus YNL161W, strain CBK1, active compounds read low
[52] = locus YNL183C, strain NPR1, active compounds read low
[53] = locus YNL207W, strain RIO2, active compounds read low
[54] = locus YNL222W, strain SSU72, active compounds read low
[55] = locus YNL307C, strain MCK1 (second series), active compounds read low
[56] = locus YOL078W, strain AVO1, active compounds read low
[57] = locus YOL136C, strain PFK27, active compounds read low
[58] = locus YOR061W, strain CKA2, active compounds read low
[59] = locus YOR119C, strain RIO1, active compounds read low
[60] = locus YOR231W, strain MKK1, active compounds read low
[61] = locus YOR329C, strain SCD5, active compounds read low
[62] = locus YPL031C, strain PHO85, active compounds read low
[63] = locus YPL153C, strain RAD53, active compounds read low
[64] = locus YPL204W, strain HRR25, active compounds read low
[65] = locus YPL209C, strain IPL1, active compounds read low
[66] = locus YPL256C, strain CLN2, active compounds read low
[67] = locus YPR025C, strain CCL1, active compounds read low
[68] = locus YPR106W, strain ISR1, active compounds read low
[69] = locus YPR111W, strain DBF20, active compounds read low
[70] = strain NNK1, active compounds read low
[71] = strain TSCII, active compounds read low

Measured: normalized growth

COc1c(Br)cc(/C(N)=N\OC(=O)c2c(-c3c(Cl)cccc3Cl)noc2C)cc1Br
inactive: locus YAL013W, strain DEP1, active compounds read low 1.03 | locus YBR229C, strain ROT2, active compounds read low 1.01 | [1] 1 | locus YDR150W, strain NUM1, active compounds read low 1.02 | locus YEL061C, strain CIN8, active compounds read low 0.983 | locus YGR078C, strain PAC10, active compounds read low 1.02 | [2] 1.08 | locus YHR087W, strain rtc3, active compounds read low 1.02 | locus YJR043C, strain POL32, active compounds read low 1.01 | locus YJR075W, strain HOC1, active compounds read low 1.01 | locus YKL190W, strain CNB1, active compounds read low 1.01 | locus YLR039C, strain RIC1, active compounds read low 1.09 | locus YLR058C, strain SHM2 (second series), active compounds read low 1.01 | locus YLR085C, strain ARP6, active compounds read low 1.13 | locus YLR262C, strain YPT6, active compounds read low 1.04 | locus YML094W, strain GIM5, active compounds read low 1.04 | locus YMR219W, strain ESC1, active compounds read low 1.01 | locus YMR263W, strain SAP30, active compounds read low 1 | locus YMR307W, strain GAS1, active compounds read low 1.05 | locus YNL153C, strain GIM3, active compounds read low 0.998 | locus YNL298W, strain CLA4 (second series), active compounds read low 1.05 | locus YNL322C, strain KRE1, active compounds read low 1.01 | locus YNR030W, strain Alg12, active compounds read low 1.03 | locus YPL055C, strain LGE1, active compounds read low 1.07 | locus YPL241C, strain CIN2, active compounds read low 0.98 | locus YPR135W, strain CTF4, active compounds read low 1.17

Cc1onc(-c2c(F)cccc2Cl)c1/C(N)=N\OC(=O)c1ccc(C(C)(C)C)cc1
active: [2] 1.17 [resistant]
inactive: [3] 0.989 | [4] 0.998 | [5] 0.985 | [6] 0.986 | [7] 0.989 | [8] 0.993 | [9] 0.985 | [1] 0.98 | [10] 0.978 | [11] 0.989 | [12] 0.971 | [13] 0.994 | [14] 1 | [15] 0.989 | [16] 0.976 | [17] 0.948 | [18] 0.967 | [19] 0.987 | [20] 1 | [21] 0.997 | [22] 0.982 | [23] 0.984 | [24] 0.975 | [25] 1.1 | [26] 1 | [27] 1.08 | [28] 1.11 | [29] 0.986 | [30] 0.981 | [31] 1.11 | [32] 0.957 | [33] 0.963 | [34] 0.982 | [35] 0.932 | [36] 1.12 | [37] 0.983 | [38] 0.994 | [39] 0.972 | [40] 0.991 | [41] 1.05 | [42] 1 | [43] 0.988 | [44] 0.968 | [45] 0.966 | [46] 0.987 | [47] 0.987 | [48] 0.992 | [49] 0.988 | [50] 0.978 | [51] 0.991 | [52] 1.11 | [53] 0.99 | [54] 0.99 | [55] 0.998 | [56] 0.982 | [57] 0.956 | [58] 0.967 | [59] 1.02 | [60] 1.05 | [61] 0.996 | [62] 0.991 | [63] 0.973 | [64] 0.979 | [65] 0.993 | [66] 1.05 | [67] 0.99 | [68] 0.988 | [69] 0.986 | [70] 0.99 | [71] 0.99

Cc1onc(-c2c(Cl)cccc2Cl)c1C(=O)O/N=C(/N)Cc1ccc(C(C)(C)C)cc1
active: [2] 1.22 [resistant]
inactive: [3] 0.991 | [4] 0.986 | [5] 0.988 | [6] 0.995 | [7] 0.983 | [8] 0.988 | [9] 0.993 | [1] 0.986 | [10] 0.989 | [11] 0.983 | [12] 0.982 | [13] 0.987 | [14] 0.989 | [15] 0.993 | [16] 1 | [17] 0.998 | [18] 0.999 | [19] 0.987 | [20] 0.986 | [21] 0.996 | [22] 0.995 | [23] 0.989 | [24] 0.999 | [25] 1.15 | [26] 0.983 | [27] 1.12 | [28] 1.16 | [29] 0.993 | [30] 0.987 | [31] 1.15 | [32] 0.953 | [33] 0.991 | [34] 0.992 | [35] 0.986 | [36] 1.17 | [37] 0.999 | [38] 1 | [39] 0.998 | [40] 0.989 | [41] 1.06 | [42] 1.08 | [43] 0.991 | [44] 0.994 | [45] 0.99 | [46] 0.989 | [47] 1 | [48] 0.994 | [49] 0.994 | [50] 1.01 | [51] 0.995 | [52] 1.14 | [53] 0.992 | [54] 0.987 | [55] 0.995 | [56] 0.985 | [57] 1.02 | [58] 1.01 | [59] 1.05 | [60] 1.08 | [61] 0.997 | [62] 1.02 | [63] 1 | [64] 1.02 | [65] 1 | [66] 1.1 | [67] 0.986 | [68] 0.994 | [69] 0.988 | [70] 0.997 | [71] 0.99
